Experimental data published in PubChem BioAssay AID651658 (Broad Institute, 2012).
“And” between values parts separate entries of the source, which are not always exact repeats. Identical values can stand only once. Hit rate of the full screen: of about 340,000 compounds, about 5,100 (1.5%) were called active. The sample as a whole holds a higher share of actives than the screen did. A number with no mark means an inactive call.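 How the source made its calls: active means mean Tm shift, scaled 0 neutral to 100 positive control, at about 1.3% or above, every replicate too (limit read from the data); inconclusive means no clear call, values can overlap the other calls; inactive means the rest.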

Each compound was assayed against Fibroblast growth factor 22 (Homo sapiens) (UniProt Q9HCT0) (assay: FGF22 ligand-induced thermal stabilization – biophysical, thermal shift, single point, FGF22 synaptogenesis inhibitor project, primary screen (AID 651658)). Conditions: recombinant FGF22 thermal shift, SYPRO orange fluorescence; at 9.99 µM; active compounds read high; percent of sucrose octasulfate shift, DMSO zero.
Chain of Fibroblast growth factor 22 (Homo sapiens) (Q9HCT0 whole entry, looked up): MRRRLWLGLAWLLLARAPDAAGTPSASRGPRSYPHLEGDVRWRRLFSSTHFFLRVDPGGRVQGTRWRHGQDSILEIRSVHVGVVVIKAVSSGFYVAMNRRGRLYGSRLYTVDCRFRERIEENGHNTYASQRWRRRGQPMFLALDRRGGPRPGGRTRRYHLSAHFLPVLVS

Structure (SMILES) | activity (Tm shift, normalised)
Cc1ccc(NC(=O)Cn2c(C)csc2=O)cc1 | -0.213%
COc1ccccc1OCCOc1ccc(/C=C2\C(=N)N3N=C(C)SC3=NC2=O)cc1 | -0.133%
O=C(NCC(F)(F)F)[C@H]1[C@H](CO)[C@H]2Cn3c(ccc(-c4ccncc4)c3=O)[C@H]2N1Cc1ccncc1 | -0.221%
CC(C)NC(=O)N(C)C[C@H]1OCCCC[C@@H](C)Oc2ccc(NC(=O)C3CCCCC3)cc2C(=O)N([C@H](C)CO)C[C@H]1C | -0.185%
C[C@@H]1CCCCO[C@H](CN(C)Cc2ccc3c(c2)OCO3)[C@H](C)CN([C@@H](C)CO)C(=O)c2cc(NS(=O)(=O)c3cccs3)ccc2O1 | -0.357% and -0.044%
C[C@H]1CN([C@@H](C)CO)C(=O)CCCn2nncc2CO[C@H]1CN(C)S(=O)(=O)c1ccccc1C#N | -0.016%
Cc1ccc(S(=O)(=O)N2CCN(C(=O)COC(=O)c3c(C)noc3C)CC2)c(C)c1 | -0.319%
C/C=C/c1ccccc1[C@@H]1[C@@H](CO)N(C(=O)CN2CCOCC2)[C@H]1C#N | -0.302%
CCCN1C[C@H](C)[C@@H](OC)CN(C)C(=O)c2cc(NS(=O)(=O)CC)ccc2OC[C@H]1C | -0.257%
C[C@@H]1CN([C@H](C)CO)C(=O)c2c(c3ccccc3n2C)-c2ccccc2CO[C@H]1CN(C)Cc1ccc(F)cc1 | 0.453%
CSc1ccccc1NC(=O)CN(C)CC(=O)Nc1cccc(Br)c1 | -0.022%
Oc1cccc2cc(-c3ccncc3)cnc12 | 43.2% (active)
CC(C)=CCc1ccc(O)c(=O)cc1C(C)C | 43.3% (active)
Cc1ccc(NC(=O)C(=O)NCC2CCN(C(=O)c3cccc([N+](=O)[O-])c3)CC2)cc1 | 0.238%
COc1cccc(NC(=O)N2[C@@H]3CNC[C@H]2C3c2ccc(-c3ccncc3)cc2)c1 (stereo not given in full) | 0.042% and -0.443%
COc1ccc(-n2nc(C(=O)Nc3cc(OC)c(OC)c(OC)c3)c3ccccc3c2=O)c(OC)c1 | 0.293%
CC(=O)N(C)C[C@@H]1Oc2cc(-c3ccncc3)ccc2S(=O)(=O)N([C@@H](C)CO)C[C@H]1C | -0.496%
COC(=O)C[C@@H]1CC[C@@H]2[C@H](COc3ccc(NC(=O)c4cccc(F)c4)cc3C(=O)N2C)O1 | -0.235%
CCc1nnc(NS(=O)(=O)c2ccc(NC(=O)c3cccc(OC(F)(F)C(F)F)c3)cc2)s1 | 1.64% (active)
CC(C)NC(=O)N[C@@H]1CC[C@@H](CCNS(=O)(=O)Cc2ccccc2)O[C@@H]1CO | -0.299%
